This note sets out measurements from PubChem BioAssay (Tox21).

Active and inactive are the calls of the source. A call without a number means that no potency is given here. Calls follow the shape of the dose curve; as a rule, active = well fitted curve in the direction sought with a large enough effect in the repeat runs; inconclusive = weak or mixed curves; inactive = flat fitted curve, though single readings scatter.
Tags tell the direction and shape of the fitted curve or compound fluorescence and quenching.

The nature of one assay: qHTS assay to test for compound auto fluorescence at 535 nm (green) in HepG2 cell free culture (AID 720686). As to conditions: Cell-free medium, green autofluorescence 485/535 nm; series mostly up to 91.3 µM. (In general: qHTS replaces the single test concentration by a dilution series.)
As to `Cc1c([N+](=O)[O-])c(C)c([N+](=O)[O-])c(C(C)(C)C)c1[N+](=O)[O-]`, the Potency entry is “inactive”. As to `N#CC(C#N)=NNc1cccc(Cl)c1`, the Potency result is “inactive”. For the compound `Brc1ccc(Oc2ccc(Br)cc2Br)c(Br)c1`, the Potency result was “inactive”.

Regarding `c1ccc2c(c1)cc1ccc3cccc4ccc2c1c34`, the Potency result was “inactive”. The same measure, in the same setting: with `CC(=O)[O-].CC(=O)[O-].CC(=O)[O-].[Cr+3]` the entry was “inactive”; with `Cc1cc2c3c(c1)C(c1ccccc1)=N[C@@H](NC(=O)c1ccncc1)C(=O)N3CC2`, “inactive”; with `COc1ccc2[nH]cc(CCN(C(C)C)C(C)C)c2c1`, “inactive”. On the same count and under the same terms, for `O=C1C2(Cl)C3(Cl)C4(Cl)C(Cl)(Cl)C5(Cl)C3(Cl)C1(Cl)C5(Cl)C24Cl` (stereo not given) the value was “inactive”; for `CC(C)N(C(=O)CCl)c1ccccc1`, “inactive”; for `CCCN`, “inactive”. As for `CC(=O)[O-].CC(=O)[O-].CC(=O)[O-].[Sb+3]`, the fluorescence, % of fluorescein control was 0.0057% [at 3.72 µM] (inactive). As for `CN1CCc2cc3c(cc2C1O)OCO3` (stereo not given), the Potency result is “inactive”. Still for that read-out and setting: for `NC1CCC(CC2CCC(N)CC2)CC1` (stereo not given) the value was “inactive”. Same read-out and setting: for `CCCC[N+]1(C)CCCC1` (tested in a mixture with another compound) the value was “inactive”; for `c1ccc2nc(N3CCNCC3)ccc2c1`, “inactive”; for `CCCCN(CCCC)C(=S)[S-].CCCCN(CCCC)C(=S)[S-].[Ni+2]`, “inactive”.

Regarding `O=C(Nc1ccc(F)cc1F)c1cccnc1Oc1cccc(C(F)(F)F)c1`, the Potency result is “inactive”. The same measure, in the same setting: with `CC(C)=CC1C(C(=O)OC(C#N)c2cccc(Oc3ccccc3)c2)C1(C)C` (stereo not given) the entry was “inactive”; with `CC1(C)C(C=C(Cl)Cl)C1C(=O)OC(C#N)c1ccc(F)c(Oc2ccccc2)c1` (stereo not given), “inactive”.

Turning to `C=Cc1cccc(CCl)c1`, the Potency entry is “inactive”.

As for `C[C@H]1[C@H](c2ccc(Cl)cc2)SC(=O)N1C(=O)NC1CCCCC1`, the Potency result was “inactive”.

Regarding `CCOC(=O)Cc1ccccc1`, the Potency result is “inactive”. Still for that read-out and setting: with `CC(C)Br` the entry was “inactive”; with `ClC(Cl)C(Cl)(Cl)Cl`, “inactive”. As for `CC(C)C(Br)C(=O)NC(N)=O` (stereo not given), the Potency result is “inactive”.

Another assay is described as follows: qHTS assay to test for compound auto fluorescence at 460 nm (blue) in HepG2 cells (AID 720687). Also: potency is read from the fitted curve at half-maximal effect. The note with it: autofluorescence 405/460 nm, 1 h; series mostly up to 91.3 µM. In outline:
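HepG2 cells in MEM with 10% FBS, attached overnight at 37 C, were exposed to compound or DMSO for 1 hr at 37 C, 5% CO2. Blue fluorescence was read at 405/460 nm, with triamterene as reference fluorophore.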
`Cc1c([N+](=O)[O-])c(C)c([N+](=O)[O-])c(C(C)(C)C)c1[N+](=O)[O-]`: the Potency result is “inactive”. On the same count and under the same terms, for `N#CC(C#N)=NNc1cccc(Cl)c1` the value was “inactive”; for `Brc1ccc(Oc2ccc(Br)cc2Br)c(Br)c1`, “inactive”; for `CCOP(=O)(Sc1ccccc1)Sc1ccccc1`, “inactive”. On the same count and under the same terms, for `Oc1cc(Cl)cc(Cl)c1` the value was “inactive”; for `CC(=O)[O-].CC(=O)[O-].CC(=O)[O-].[Cr+3]`, “inactive”; for `Cc1cc2c3c(c1)C(c1ccccc1)=N[C@@H](NC(=O)c1ccncc1)C(=O)N3CC2`, “inactive”. The same measure, in the same setting: with `COc1ccc2[nH]cc(CCN(C(C)C)C(C)C)c2c1` the entry was “inactive”; with `O=C1C2(Cl)C3(Cl)C4(Cl)C(Cl)(Cl)C5(Cl)C3(Cl)C1(Cl)C5(Cl)C24Cl` (stereo not given), “inactive”. As to `CC(C)N(C(=O)CCl)c1ccccc1`, the Potency entry was “inactive”.

With `CCNc1nc(NC(C)C(C)C)nc(SC)n1` (stereo not given), the Potency result was “inactive”. Same read-out and setting: for `CCCN` the value was “inactive”. As to `CC(=O)[O-].CC(=O)[O-].CC(=O)[O-].[Sb+3]`, the fluorescence, % of fluorescent control is 0.0192% [at 3.72 µM] (inactive). `Nc1cc(Cl)ccc1Cl`: the Potency result was “inactive”.

In the case of `CN1CCc2cc3c(cc2C1O)OCO3` (stereo not given), the Potency was 39.8 µM [fluorescent] (active). Same read-out and setting: with `NC1CCC(CC2CCC(N)CC2)CC1` (stereo not given) the entry was “inactive”; with `COP(=O)(OC)O/C(=C\Cl)c1cc(Cl)c(Cl)cc1Cl`, “inactive”.

Take `CCCC[N+]1(C)CCCC1` (tested in a mixture with another compound): the Potency entry was “inactive”. Take `c1ccc2nc(N3CCNCC3)ccc2c1`: the Potency entry was “inactive”. Same read-out and setting: with `CCCCN(CCCC)C(=S)[S-].CCCCN(CCCC)C(=S)[S-].[Ni+2]` the entry was “inactive”; with `O=C(Nc1ccc(F)cc1F)c1cccnc1Oc1cccc(C(F)(F)F)c1`, “inactive”. For `CC(C)=CC1C(C(=O)OC(C#N)c2cccc(Oc3ccccc3)c2)C1(C)C` (stereo not given), the Potency result was “inactive”. Take `CC1(C)C(C=C(Cl)Cl)C1C(=O)OC(C#N)c1ccc(F)c(Oc2ccccc2)c1` (stereo not given): the Potency result was “inactive”. Same read-out and setting: with `C#CC1(O)CCCCC1` the entry was “inactive”.

Consider `C=Cc1cccc(CCl)c1`, for which the Potency entry was “inactive”. As for `CCC(C)c1cccc(C(C)CC)c1O` (stereo not given), the Potency result is “inactive”. On the same count and under the same terms, for `C[C@H]1[C@H](c2ccc(Cl)cc2)SC(=O)N1C(=O)NC1CCCCC1` the value was “inactive”. As for `N#Cc1ccc(N(CC(N)=O)CC(F)(F)F)cc1C(F)(F)F`, the Potency entry was “inactive”. On to `O=C(Cl)c1ccccc1F`, for which the Potency result is “inactive”. On to `CCOC(=O)Cc1ccccc1`, for which the Potency result is “inactive”. The same measure, in the same setting: with `Brc1cccc(-c2ccccc2)c1` the entry was “inactive”; with `CC(C)Br`, “inactive”; with `CC(=O)C(Cl)C(=O)N(C)C` (stereo not given), “inactive”. On the same count and under the same terms, for `ClC(Cl)C(Cl)(Cl)Cl` the value was “inactive”; for `CC(C)C(Br)C(=O)NC(N)=O` (stereo not given), “inactive”.
